Laboratory results as given in PubChem BioAssay (NCATS).
Results filed as inconclusive are left out. Calls of active or inactive are those of the source. Unless noted, calls come from the whole dose curve; as a rule, active = well fitted curve in the direction sought with a large enough effect; inconclusive = small, poorly fitted or top-dose-only effect, or another doubt; inactive = no such curve, though single readings can be large; an effect the other way counts as inactive or inconclusive.

Legend:
[1] = AP1 Signaling Pathway (AID 357; active = well fitted curve in either direction with a large enough effect, not every such curve was filed as active;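 note: ME-180 reporter cells stimulated with EGF at its EC50 level; % is set by controls: 0 for no effect and ±100 for the full control effect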); conditions: ME-180 AP-1-bla reporter, EGF-induced, beta-lactamase ratio, 5 h; at 7.69 µM (top of the series) unless noted
Procedure, shortened: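 Beta-lactamase reporter under AP-1 response element, ME-180 background. Stimulus: EC50 EGF. Compound exposure 5 h, 37 °C. Detection: CCF4, 2.5 h RT, 460/530 nm. Values: AC50 from titration.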

[2] = molecular target: Cytochrome P450 1A2 (Homo sapiens) (UniProt P05177); experiment: p450-cyp1a2 (AID 410; calls by dose curve; note: potency is the fitted concentration of half-maximal effect)
Chain of Cytochrome P450 1A2 (Homo sapiens) (P05177 whole entry, looked up): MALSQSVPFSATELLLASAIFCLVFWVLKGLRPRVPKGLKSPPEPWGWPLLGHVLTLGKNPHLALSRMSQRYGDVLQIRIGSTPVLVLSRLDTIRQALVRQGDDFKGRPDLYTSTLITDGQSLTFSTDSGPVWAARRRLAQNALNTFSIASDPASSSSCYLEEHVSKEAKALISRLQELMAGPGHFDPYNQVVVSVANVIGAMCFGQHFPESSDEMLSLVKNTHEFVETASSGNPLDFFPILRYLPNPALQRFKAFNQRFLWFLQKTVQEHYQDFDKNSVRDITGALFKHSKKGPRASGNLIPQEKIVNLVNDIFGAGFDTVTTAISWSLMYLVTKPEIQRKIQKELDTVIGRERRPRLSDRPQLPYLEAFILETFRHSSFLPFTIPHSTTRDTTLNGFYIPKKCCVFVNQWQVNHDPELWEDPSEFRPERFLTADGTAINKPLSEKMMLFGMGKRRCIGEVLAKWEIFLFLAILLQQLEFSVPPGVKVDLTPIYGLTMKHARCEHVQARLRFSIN
Procedure, shortened: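 20nM CYP1A2 with 100uM Luciferin-ME (at Km) in 100mM KPO4; compound preincubated 10 min, NADPH regeneration added, 60 min at room temperature. Luciferin quantified by luminescence after detection reagent; normalized to 57 uM furafylline.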

[3] = NFAT Signaling Pathway (AID 444; active = well fitted curve in either direction with a large enough effect, not every such curve was filed as active;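 note: carbachol stimulus at about its EC50 of 1 µM final; % is set by controls: 0 for no effect and ±100 for the full control effect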); conditions: Jurkat NFAT-bla M1, carbachol, beta-lactamase ratio, 5 h; at 7.69 µM (top of the series) unless noted
Procedure, shortened: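 Jurkat cells with NFAT-driven β-lactamase reporter and co-expressed M1 receptor, stimulated with carbachol (final 1 uM, ~EC50), compound titration, 5 h at 37 °C. CCF4 loaded 1 h at RT; 460/530 nm ratio gave %activity and AC50.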

[4] = Stat Signaling Pathway (AID 446; active = well fitted curve in either direction with a large enough effect, not every such curve was filed as active;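 note: ME-180 cervical cancer cells given 40 pM IL-6 alongside compound; SIE-controlled beta-lactamase reporter measured as 460/530 nm FRET emission ratio; % is set by controls: 0 for no effect and ±100 for the full control effect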); conditions: ME-180 SIE beta-lactamase reporter, IL-6 stimulated, 5 h; at 7.69 µM (top of the series) unless noted
Procedure, shortened: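 Reporter line: ME-180 cervical carcinoma, SIE-beta-lactamase. Treatment: compound with 40 pM IL-6, 5 hrs, 37 C, in low-serum OPTI-MEM with 10 mM HEPES pH 7.3. Detection: 460/530 nm fluorescence.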

[5] = molecular target: Glucocorticoid receptor (Homo sapiens) (UniProt P04150); experiment: GR-EFC Redistribution (AID 451; calls by dose curve; note: potency is the fitted concentration of half-maximal effect); conditions: CHO-K1 GR-EFC translocation, beta-gal luminescence, 2 h
Chain of Glucocorticoid receptor (Homo sapiens) (P04150 whole entry, looked up, the tested form may be a part): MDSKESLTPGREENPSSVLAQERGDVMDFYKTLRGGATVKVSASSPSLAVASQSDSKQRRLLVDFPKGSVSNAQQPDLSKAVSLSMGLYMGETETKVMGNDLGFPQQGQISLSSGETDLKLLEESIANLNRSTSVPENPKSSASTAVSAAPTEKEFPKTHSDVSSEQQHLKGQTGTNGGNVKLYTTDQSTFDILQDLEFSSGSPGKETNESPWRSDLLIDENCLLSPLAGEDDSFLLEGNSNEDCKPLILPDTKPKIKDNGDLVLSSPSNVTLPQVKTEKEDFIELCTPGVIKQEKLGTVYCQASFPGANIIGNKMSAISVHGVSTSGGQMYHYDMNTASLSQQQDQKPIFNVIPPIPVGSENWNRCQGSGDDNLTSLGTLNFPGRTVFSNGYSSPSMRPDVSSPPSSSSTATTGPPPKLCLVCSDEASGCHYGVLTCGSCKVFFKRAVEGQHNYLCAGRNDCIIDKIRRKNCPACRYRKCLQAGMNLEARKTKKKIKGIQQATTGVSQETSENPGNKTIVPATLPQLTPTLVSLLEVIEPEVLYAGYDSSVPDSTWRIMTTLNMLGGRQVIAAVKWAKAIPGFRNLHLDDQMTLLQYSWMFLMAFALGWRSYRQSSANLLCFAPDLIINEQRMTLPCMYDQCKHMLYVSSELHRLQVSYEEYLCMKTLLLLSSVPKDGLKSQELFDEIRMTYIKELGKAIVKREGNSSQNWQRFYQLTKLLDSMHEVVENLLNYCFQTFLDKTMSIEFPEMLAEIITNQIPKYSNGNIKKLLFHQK
Procedure, shortened: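 CHO-K1 cells expressing nuclear EA and GR-ED fragments of b-gal; compounds titrated up to 46 uM final, 2 h at 37 C. GR nuclear translocation read as complemented b-gal luminescence after 1 h RT detection.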

[6] = molecular target: Mitogen-activated protein kinase 10 (Mus musculus) (UniProt Q61831); experiment: JNK3 AlphaScreen Assay (AID 530; active = well fitted curve in either direction with a large enough effect, not every such curve was filed as active;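 note: kinase came from lysate of stimulated human HepG2 cells; signal reports phosphorylation of biotinylated GST-cJun 1-79 at Ser73 with 10 µM ATP; % is set by controls: 0 for no effect and ±100 for the full control effect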)
Procedure, shortened: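 Pre-activated (IL-1β/TNFα) JNK3 in HepG2 lysates phosphorylates biotin-GST-cJun(1-79), 10 uM ATP; anti-phospho-cJun(Ser73) AlphaScreen read at room temperature, pH 7.6 Tris buffer. Compounds pre-incubated 15 min as titrations.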

[7] = molecular target: Cytochrome P450 3A4 (Homo sapiens) (UniProt P08684); experiment: qHTS Assay for Activators of Cytochrome P450 3A4 (AID 885); note: nearly all actives have a fitted effect of over 65% in size
Chain of Cytochrome P450 3A4 (Homo sapiens) (P08684 whole entry, looked up): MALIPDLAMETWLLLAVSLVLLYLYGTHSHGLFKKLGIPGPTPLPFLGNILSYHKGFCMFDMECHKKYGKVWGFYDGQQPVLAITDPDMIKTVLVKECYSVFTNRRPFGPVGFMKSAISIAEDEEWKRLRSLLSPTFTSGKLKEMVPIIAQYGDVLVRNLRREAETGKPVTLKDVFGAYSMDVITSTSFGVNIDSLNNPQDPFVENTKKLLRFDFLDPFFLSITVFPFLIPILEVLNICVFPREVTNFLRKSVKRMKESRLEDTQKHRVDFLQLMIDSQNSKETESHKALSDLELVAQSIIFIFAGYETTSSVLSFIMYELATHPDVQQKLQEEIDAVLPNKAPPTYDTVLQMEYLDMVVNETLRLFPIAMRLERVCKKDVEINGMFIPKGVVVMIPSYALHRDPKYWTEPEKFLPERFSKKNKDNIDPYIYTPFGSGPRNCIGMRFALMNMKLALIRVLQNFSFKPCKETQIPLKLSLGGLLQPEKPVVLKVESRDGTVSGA
Procedure, shortened: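 Signal was normalized against complete inhibition by 57 uM ketoconazole. The reaction used 20nM CYP3A4 with 25uM Luciferin-PPXE, 10-min compound preincubation and a 60-min NADPH-supported step at RT.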

[8] = molecular target: Cytochrome P450 2C19 (Homo sapiens) (UniProt P33261); experiment: qHTS Assay for Inhibitors and Substrates of Cytochrome P450 2C19 (AID 899); note: potency is the fitted concentration of half-maximal effect; nearly all actives have a fitted effect of over 60% in size
Chain of Cytochrome P450 2C19 (Homo sapiens) (P33261 whole entry, looked up): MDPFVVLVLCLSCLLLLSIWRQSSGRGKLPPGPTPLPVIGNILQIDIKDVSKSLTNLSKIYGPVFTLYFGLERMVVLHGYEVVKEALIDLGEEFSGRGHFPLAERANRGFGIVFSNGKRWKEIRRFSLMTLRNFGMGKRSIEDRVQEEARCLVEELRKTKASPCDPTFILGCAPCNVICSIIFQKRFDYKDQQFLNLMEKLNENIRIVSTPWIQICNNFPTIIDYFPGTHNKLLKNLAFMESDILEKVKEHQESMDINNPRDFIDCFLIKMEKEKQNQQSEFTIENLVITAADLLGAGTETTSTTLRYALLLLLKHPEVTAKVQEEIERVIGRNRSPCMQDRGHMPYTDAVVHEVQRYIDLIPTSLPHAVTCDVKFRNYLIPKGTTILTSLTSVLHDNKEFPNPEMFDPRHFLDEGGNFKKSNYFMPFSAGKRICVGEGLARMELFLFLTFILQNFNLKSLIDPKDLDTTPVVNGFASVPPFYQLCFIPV
Procedure, shortened: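 5 nM human CYP2C19 with 10uM Luciferin-H EGE (at KM) in 50mM KPO4, compound preincubated 10 min at 37C, then NADPH regeneration for 60 min at 37C. Luciferin read by luminescence after detection reagent; normalized to 57uM ketoconazole as full inhibition.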

[9] = qHTS Assay for Lipid Storage Modulators (AID 1519; calls by dose curve); conditions: Drosophila S3 cells, BODIPY lipid droplet/cell ratio, laser cytometry, cells loaded with oleic acid; for activity change, negative = inhibition: at 57.5 µM (top of the series)
Procedure, shortened: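 Cells seeded at 5,000 per well were treated with compounds over a concentration series and loaded with oleic acid (400 uM, as added). Lipid droplet fluorescence (488 nm excitation, 500-530 nm channel) was read by laser-scanning cytometry and normalized to 20 uM Triacsin C.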

[10] = molecular target: Dual specificity protein kinase CLK4 (Homo sapiens) (UniProt Q9HAZ1); experiment: qHTS Assay for Inhibitors of CDC-like Kinase 4 (Kinase-Glo Assay) (AID 1770); note: nearly all actives have a fitted effect of over 65% in size; note: potency is the fitted concentration of half-maximal effect
Chain of Dual specificity protein kinase CLK4 (Homo sapiens) (Q9HAZ1 whole entry, looked up): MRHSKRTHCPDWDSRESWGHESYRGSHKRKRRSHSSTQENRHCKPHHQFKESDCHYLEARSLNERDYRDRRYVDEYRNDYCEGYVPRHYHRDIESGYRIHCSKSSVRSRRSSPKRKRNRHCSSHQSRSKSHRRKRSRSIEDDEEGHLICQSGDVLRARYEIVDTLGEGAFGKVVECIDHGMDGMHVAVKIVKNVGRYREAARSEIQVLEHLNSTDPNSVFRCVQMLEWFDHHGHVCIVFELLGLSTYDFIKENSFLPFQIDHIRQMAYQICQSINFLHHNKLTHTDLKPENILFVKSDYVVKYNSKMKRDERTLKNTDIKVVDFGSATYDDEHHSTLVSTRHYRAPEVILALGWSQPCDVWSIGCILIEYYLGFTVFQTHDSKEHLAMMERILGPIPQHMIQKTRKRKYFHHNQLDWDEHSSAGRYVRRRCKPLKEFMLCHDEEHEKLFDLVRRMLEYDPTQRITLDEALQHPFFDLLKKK
Procedure, shortened: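 Clk4 25 nM, RS peptide 100 uM, ATP 1 uM, pH 7.5 Tris, 10 mM MgCl2, 2.5 mM DTT; 4.5 h RT; ATP depletion read by Kinase-Glo luminescence.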

[11] = molecular target: Dual specificity protein kinase CLK4 (Homo sapiens) (UniProt Q9HAZ1); experiment: qHTS Assay for Inhibitors of CDC-like Kinase 4 (ADP-Glo Assay) (AID 1771); note: nearly all actives have a fitted effect of over 70% in size; note: potency is the fitted concentration of half-maximal effect
Procedure, shortened: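 25 nM Clk4 with 100 uM RS repeat peptide and 1 uM ATP (final) in buffer with 2 mM MgCl2, 0.5 mM EGTA, 2.5 mM DTT, 0.01% Triton X-100; 1 h at room temperature; ADP-Glo luminescence for ADP formed.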

[12] = molecular target: Ubiquitin carboxyl-terminal hydrolase 1 (Homo sapiens) (UniProt O94782); experiment: Inhibitors of USP1/UAF1: Pilot qHTS (AID 504865);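 note: rhodamine fluorescence freed from ubiquitin-rhodamine substrate followed over time; top concentration of the series differs between compounds; % is set by controls: 0 for no effect and ±100 for the full control effect; nearly all actives have a fitted effect of over 35% in size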
Chain of Ubiquitin carboxyl-terminal hydrolase 1 (Homo sapiens) (O94782 whole entry, looked up): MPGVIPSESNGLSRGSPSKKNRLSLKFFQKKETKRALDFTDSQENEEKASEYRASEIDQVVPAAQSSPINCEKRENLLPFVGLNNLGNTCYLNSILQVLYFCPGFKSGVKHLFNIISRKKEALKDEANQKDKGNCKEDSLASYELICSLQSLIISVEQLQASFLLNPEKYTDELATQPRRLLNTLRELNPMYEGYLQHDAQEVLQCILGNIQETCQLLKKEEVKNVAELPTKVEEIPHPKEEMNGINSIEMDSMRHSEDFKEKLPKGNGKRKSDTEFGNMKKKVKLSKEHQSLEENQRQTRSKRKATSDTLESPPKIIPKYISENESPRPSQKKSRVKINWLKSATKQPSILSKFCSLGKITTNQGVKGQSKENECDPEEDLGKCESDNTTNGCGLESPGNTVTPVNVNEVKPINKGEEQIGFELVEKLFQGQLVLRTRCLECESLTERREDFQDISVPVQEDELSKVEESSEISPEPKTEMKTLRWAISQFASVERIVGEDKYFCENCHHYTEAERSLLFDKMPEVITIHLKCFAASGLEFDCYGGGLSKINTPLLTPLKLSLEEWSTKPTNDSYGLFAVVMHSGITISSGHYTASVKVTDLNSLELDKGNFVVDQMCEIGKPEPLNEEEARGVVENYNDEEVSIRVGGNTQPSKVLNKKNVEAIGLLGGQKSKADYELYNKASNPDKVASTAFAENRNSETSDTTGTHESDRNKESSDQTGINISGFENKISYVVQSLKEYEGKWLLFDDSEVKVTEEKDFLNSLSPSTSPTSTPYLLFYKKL
Procedure, shortened: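 Enzyme-free wells gave the negative control, while test wells held 1nM USP1/UAF1 preincubated with compound for 15 min at room temperature. Ub-Rho at 150nM final started the reaction, and fluorescence at 480/540 nm was recorded kinetically.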

[13] = molecular target: Glucocorticoid receptor (Homo sapiens) (UniProt P04150); experiment: GR-GFP Redistribution (AID 450;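 active = compounds whose dose series gives a full or clear partial fitted curve of increased nuclear translocation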; note: potency is the fitted concentration of half-maximal effect); conditions: U2OS GR-GFP nuclear translocation, laser cytometry, 2 h
[14] = molecular target: Cytochrome P450 3A4 (Homo sapiens) (UniProt P08684); experiment: qHTS Assay for Inhibitors and Substrates of Cytochrome P450 3A4 (AID 884); note: potency is the fitted concentration of half-maximal effect; nearly all actives have a fitted effect of over 50% in size
Procedure, shortened: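 20 nM human CYP3A4 with 25 uM Luciferin-PPXE (at KM) in 200 mM KPO4, preincubated 10 min with compound; NADPH regeneration started a 60 min RT reaction. Luciferin detected by luminescence, normalized to 57 uM ketoconazole as full inhibition.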

[15] = molecular target: Dual specificity protein kinase CLK4 (Homo sapiens) (UniProt Q9HAZ1); experiment: qHTS Assay for Inhibitors of CDC-like Kinase 4 (ADP-FP Assay) (AID 1795); note: nearly all actives have a fitted effect of over 60% in size; note: potency is the fitted concentration of half-maximal effect
Procedure, shortened: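 Kinase activity was followed as ADP output, converted from fluorescence polarization with a calibration curve. Reactions ran one hour at low ATP (1 uM) with RS peptide substrate.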

[16] = molecular target: Lysosomal acid glucosylceramidase (Homo sapiens) (UniProt P04062); experiment: Glucocerebrosidase-p2 (AID 348; in the data active = potency below about 10 µM; note: potency is the fitted concentration of half-maximal effect); conditions: purified GBA, blue fluorogenic substrate, 40 min
Chain of Lysosomal acid glucosylceramidase (Homo sapiens) (P04062 whole entry, looked up): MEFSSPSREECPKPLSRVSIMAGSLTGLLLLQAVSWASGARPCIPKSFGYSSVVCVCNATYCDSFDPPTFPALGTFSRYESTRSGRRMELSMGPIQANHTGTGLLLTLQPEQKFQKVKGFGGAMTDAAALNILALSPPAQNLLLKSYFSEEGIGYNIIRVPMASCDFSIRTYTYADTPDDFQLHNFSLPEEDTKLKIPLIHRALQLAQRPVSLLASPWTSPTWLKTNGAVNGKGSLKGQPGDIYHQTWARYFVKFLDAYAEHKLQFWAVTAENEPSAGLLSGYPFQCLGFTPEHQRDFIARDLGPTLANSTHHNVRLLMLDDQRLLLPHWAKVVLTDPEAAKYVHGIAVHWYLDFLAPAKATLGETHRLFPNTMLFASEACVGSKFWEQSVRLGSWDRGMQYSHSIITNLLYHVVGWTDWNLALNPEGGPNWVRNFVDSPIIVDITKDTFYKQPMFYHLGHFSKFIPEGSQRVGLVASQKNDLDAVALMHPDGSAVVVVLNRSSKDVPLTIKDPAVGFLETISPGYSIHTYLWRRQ
Procedure, shortened: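 Compounds titrated from 0.6 nM upwards against 0.2 nM enzyme in pH 5.9 citric acid/KH2PO4, taurocholate, tween-20; blue fluorogenic substrate 80 uM, 40 min room temperature, stopped and read Ex 365/Em 440 for AC50.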

[17] = molecular target: 3',5'-cyclic-AMP phosphodiesterase 4B (Homo sapiens) (UniProt Q07343); experiment: qHTS Assay for Inhibitors of PDE-IV (AID 607; active = well fitted activation curve with a large enough effect in the main read-out, with a control signal flat, not every such curve was filed as active; note: % of control where 0% means no effect)
Chain of 3',5'-cyclic-AMP phosphodiesterase 4B (Homo sapiens) (Q07343 whole entry, looked up): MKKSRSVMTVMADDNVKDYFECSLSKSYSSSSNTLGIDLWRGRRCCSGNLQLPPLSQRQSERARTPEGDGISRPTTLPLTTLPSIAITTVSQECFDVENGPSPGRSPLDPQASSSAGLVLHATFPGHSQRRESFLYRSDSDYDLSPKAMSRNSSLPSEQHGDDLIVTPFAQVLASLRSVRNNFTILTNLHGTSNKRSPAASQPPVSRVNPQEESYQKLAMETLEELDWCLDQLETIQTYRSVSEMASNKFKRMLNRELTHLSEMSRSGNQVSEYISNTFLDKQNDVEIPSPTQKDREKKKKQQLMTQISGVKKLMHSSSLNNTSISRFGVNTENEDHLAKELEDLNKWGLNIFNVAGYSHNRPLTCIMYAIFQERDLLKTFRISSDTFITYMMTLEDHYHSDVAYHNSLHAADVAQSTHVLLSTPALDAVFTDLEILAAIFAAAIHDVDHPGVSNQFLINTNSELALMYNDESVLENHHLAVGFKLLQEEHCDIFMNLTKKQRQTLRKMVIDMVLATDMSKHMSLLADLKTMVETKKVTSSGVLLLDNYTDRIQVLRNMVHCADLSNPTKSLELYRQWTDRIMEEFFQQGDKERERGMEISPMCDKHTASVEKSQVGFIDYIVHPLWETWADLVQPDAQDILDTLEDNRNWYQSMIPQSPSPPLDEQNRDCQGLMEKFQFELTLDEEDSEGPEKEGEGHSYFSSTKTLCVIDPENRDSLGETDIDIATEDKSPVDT
Procedure, shortened: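 Cell-based read-out of cAMP via a modified cyclic nucleotide-gated channel and membrane potential dye (535/590 nm) in HEK293 cells expressing PDE4 endogenously. Compounds tested up to 22.9 uM final; 100 uM RO 20-1724 reference.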

[18] = measured here: cell count channel max response
[19] = measured here: lipid channel max response

COCCNc1ncnc2ccc(-c3ccccc3C(F)(F)F)cc12
inactive: activity change, negative = inhibition [1] 15.6% | activity change, negative = inhibition [3] 18.9% | activity, negative = inhibition [4] -11.6% | Potency [5] > 46 µM | Potency [6] | Potency [7] | activity change, negative = inhibition [9] -1.49% | Potency [12]
active: Potency [2] 1.58 µM | Potency [8] 6.31 µM | Potency [10] 25.1 µM | Potency [11] 31.6 µM
-5.73%: max response [9, 19]
-4.06%: max response [9, 18]

COc1ccc(CNc2ncnc3ccc(-c4ccoc4)cc23)c(OC)c1
19.6%: max response [9, 18]
inactive: activity change, negative = inhibition [3] 4.83% | activity, negative = inhibition [4] -19.6% | Potency [13] > 46 µM | Potency [5] > 46 µM | Potency [6] | Potency [7] | activity change, negative = inhibition [9] -9.76% | Potency [12]
6.18%: max response [9, 19]
active: Potency [2] 1.58 µM | Potency [14] 3.16 µM | Potency [8] 7.94 µM | Potency [10] 0.708 µM | Potency [11] 1 µM | Potency [15] 282 nM

COCCn1c(=O)c(-c2cccc(C#N)c2)nc2cnc(N3CCN(C)CC3)nc21
inactive: Potency [16] > 11.4 µM | activity change, negative = inhibition [1] -14.7% | activity change, negative = inhibition [3] 0.13% | activity, negative = inhibition [4] -4.72% | Potency [13] > 9.22 µM | Potency [5] > 46 µM | Potency [6] | Potency [17] | activity change, negative = inhibition [9] 6.64% | Potency [10] | Potency [15] | Potency [12]
22.5%: max response [9, 19]
18.2%: max response [9, 18]
active: Potency [2] 15.8 µM

COc1cccc(Cn2c(=O)c(-c3ccc(F)cc3)nc3cnc(N4CCNCC4)nc32)c1
2.95%: max response [9, 18]
active: Potency [2] 25.1 µM
0.893%: max response [9, 19]
inactive: Potency [16] > 11.4 µM | Potency [13] > 9.22 µM | Potency [5] > 46 µM | Potency [17] | Potency [7] | activity change, negative = inhibition [9] -5.11% | Potency [10] | Potency [15]

N#CCCn1c(=O)c(-c2cc(F)cc(F)c2)nc2cnc(Oc3ccccc3)nc21
inactive: Potency [16] > 11.4 µM | activity change, negative = inhibition [1] -18% | activity change, negative = inhibition [3] 1.84% | activity, negative = inhibition [4] -2.23% | Potency [13] > 9.22 µM | Potency [5] > 46 µM | Potency [6] | Potency [17] | activity change, negative = inhibition [9] 7.78% | Potency [10] | Potency [11] | Potency [12]
10.8%: max response [9, 18]
active: Potency [2] 2 µM
17.1%: max response [9, 19]

CN1CCN(c2ncc3nc(-c4cn(C)c5ccccc45)c(=O)n(C)c3n2)CC1
7.27%: max response [9, 18]
active: Potency [2] 31.6 µM
7.8%: max response [9, 19]
inactive: Potency [16] > 11.4 µM | activity change, negative = inhibition [1] -20.2% | activity change, negative = inhibition [3] 11.3% | activity, negative = inhibition [4] 12.5% | Potency [13] > 9.22 µM | Potency [5] > 46 µM | Potency [6] | Potency [17] | Potency [7] | activity change, negative = inhibition [9] 2.17% | Potency [10] | Potency [15] | Potency [12]
